Compound activity (PubChem BioAssay)
12-LOX inh – Primary qHTS assay for inhibitors of human arachidonate 12S-lipoxygenase (ALOX12): Round 2 | Polyunsaturated fatty acid lipoxygenase ALOX12 (Homo sapiens), P18054 | purified 12hLO, xylenol orange hydroperoxide absorbance | Potency, µM (highest dose often 108 µM), for inactives: top-dose activity change, negative = inhibition, hits mostly inhibitors | 1.1% of 580,000 active; also: % is scaled to controls: 0 for no effect and ±100 for the full control effect
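Hydroperoxide product was detected by ferrous iron/xylenol orange as the 573 to 405 nm absorbance ratio. Arachidonic acid at 40 uM (final) was turned over for 30 min at room temperature by 150 nM human 12hLO, pH 7.0 Hepes buffer, after 15 min compound preincubation.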
Sfp PPTase inh – qHTS Assay for Inhibitors of Bacillus subtilis Sfp phosphopantetheinyl transferase (PPTase) | 4'-phosphopantetheinyl transferase ffp (Bacillus subtilis), Q9F4F7 | Biochemical Sfp PPTase activity, qHTS | Potency, µM, for inactives: largest response in the series, negative = inhibition, usual class: inhibitors | 3.5% of 310,000 active | AID 1490, 2009;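 also: the enzyme is Sfp with the accession as filed and its product quenches rhodamine fluorescence; 0% = enzyme reaction without inhibitor and -100% = no enzyme wells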
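Buffer: 50 mM Hepes-Na pH 7.6, 10 mM MgCl2, 0.01% Nonidet P-40, 0.01% BSA. Enzyme 15 nM, pre-exposed to compound 15 min; substrates then added and fluorescence change tracked over 30 min.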
G9a block – qHTS Assay for Inhibitors of Histone Lysine Methyltransferase G9a. Histone-lysine N-methyltransferase EHMT2 (Homo sapiens), Q96KQ7. G9a H3K9 monomethylation, AlphaScreen, 2 h. Potency, µM (doses to about 102 µM), without a hit: at the top dose activity, negative = inhibition, most hits filed as inhibitors. 8.8% of 350,000 active; also: % is scaled to controls: 0 for no effect and ±100 for the full control effect; nearly all actives have a fitted effect of over 75% in size
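Compounds were preincubated with 20 nM G9a for 15 min, after which biotinylated H3K9 peptide (500 nM) and SAM (20 uM) started a 2 h room-temperature reaction. Monomethylated product was quantified by antibody-based AlphaScreen chemiluminescence.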
HP1b chromo inh – HTS for Inhibitors of HP1-beta Chromodomain Interactions with Methylated Histone Tails | Chromobox protein homolog 1 (Homo sapiens), P83916 | AlphaScreen HP1-beta / biotin-H3K9me3 peptide binding | Potency, µM (top dose mostly 114 µM), for inactives: top-dose activity change, negative = inhibition, actives largely listed as inhibitors | 0.56% of 390,000 active; also: nearly all actives have a fitted effect of over 70% in size
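HP1-beta protein (50 nM final) preincubated 30 min at room temperature with biotinylated H3(1-18)K9me3 peptide (50 nM) in PBS pH 7.4, 0.01% Tween-20, then compound added for 30 min. AlphaScreen streptavidin donor/nickel chelate acceptor beads (10 ug/mL final), 30 min dark, luminescence read.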
BAZ2B inh – qHTS Assay for Inhibitors of BAZ2B; Bromodomain adjacent to zinc finger domain protein 2B (Homo sapiens), Q9UIF8; AlphaScreen BAZ2B-H3K14Ac peptide displacement; Potency, µM (series often up to 114 µM), for the others: top-dose activity change, negative = inhibition, actives largely listed as inhibitors; 4.4% of 360,000 active; AID 504333, 2011; also: % is scaled to controls: 0 for no effect and ±100 for the full control effect; nearly all actives have a fitted effect of over 60% in size
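AlphaScreen displacement of biotin-H3(5-23)K14Ac peptide (50 nM final) from BAZ2B (50 nM final) in PBS pH 7.4, 0.01% Tween-20; complex preformed 30 min RT, then compounds (top 110 uM) 30 min RT, beads 20 min dark.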
JMJD2A Tudor inh – qHTS Assay for Inhibitors of JMJD2A-Tudor Domain. Lysine-specific demethylase 4A (Homo sapiens), O75164. AlphaScreen JMJD2A-Tudor / H3K4me3 peptide binding. Potency, µM (doses to about 114 µM), inactives show top-dose activity change, negative = inhibition, most hits filed as inhibitors. 4.4% of 390,000 active; also: % is scaled to controls: 0 for no effect and ±100 for the full control effect; nearly all actives have a fitted effect of over 50% in size
Target sequence (O75164 whole entry, looked up, the tested form may be a part): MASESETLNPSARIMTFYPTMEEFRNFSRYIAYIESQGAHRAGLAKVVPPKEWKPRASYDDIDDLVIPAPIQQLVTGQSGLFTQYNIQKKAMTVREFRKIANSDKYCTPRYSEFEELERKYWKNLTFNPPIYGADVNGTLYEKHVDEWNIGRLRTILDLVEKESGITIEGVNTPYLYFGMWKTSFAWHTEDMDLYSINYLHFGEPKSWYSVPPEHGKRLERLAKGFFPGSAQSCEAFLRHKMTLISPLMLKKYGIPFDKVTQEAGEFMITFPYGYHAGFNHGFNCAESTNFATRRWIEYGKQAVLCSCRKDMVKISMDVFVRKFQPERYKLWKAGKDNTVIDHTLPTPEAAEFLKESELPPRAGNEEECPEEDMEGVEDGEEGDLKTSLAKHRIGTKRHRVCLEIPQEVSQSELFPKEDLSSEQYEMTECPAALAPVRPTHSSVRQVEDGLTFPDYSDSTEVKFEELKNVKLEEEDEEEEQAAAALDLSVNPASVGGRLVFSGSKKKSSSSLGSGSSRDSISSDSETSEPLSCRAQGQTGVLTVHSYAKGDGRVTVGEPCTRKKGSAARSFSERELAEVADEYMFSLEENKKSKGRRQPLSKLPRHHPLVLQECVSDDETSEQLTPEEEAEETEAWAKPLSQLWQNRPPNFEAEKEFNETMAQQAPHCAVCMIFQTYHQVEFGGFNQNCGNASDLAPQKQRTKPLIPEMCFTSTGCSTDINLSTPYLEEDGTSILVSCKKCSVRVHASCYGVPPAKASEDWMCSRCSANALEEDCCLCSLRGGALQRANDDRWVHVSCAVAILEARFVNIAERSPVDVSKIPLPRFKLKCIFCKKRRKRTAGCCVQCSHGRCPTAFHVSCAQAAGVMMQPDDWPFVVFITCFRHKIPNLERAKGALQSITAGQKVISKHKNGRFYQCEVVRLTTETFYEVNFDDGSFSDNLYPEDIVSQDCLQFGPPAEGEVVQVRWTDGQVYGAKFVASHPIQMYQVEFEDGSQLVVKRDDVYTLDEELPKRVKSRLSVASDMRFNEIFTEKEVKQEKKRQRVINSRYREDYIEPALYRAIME
* marks the source's active call; other numbers are inactive results; ? = inconclusive; · = no result given; ! = not confirmed by another sample; [ ] = remark or other dose. In the library only some 8.7% were active in any assay of this set; here they are far more common. Calls follow the shape of the dose curve; as a rule, active = well fitted curve in the direction sought with a large enough effect; inconclusive = small, poorly fitted or top-dose-only effect, or another doubt; inactive = no such curve, though single readings can be large; an effect the other way counts as inactive or inconclusive. Potency is read from the fitted curve at half-maximal effect.

SMILES	12-LOX inh	Sfp PPTase inh	G9a block	HP1b chromo inh	BAZ2B inh	JMJD2A Tudor inh
CN(C(=O)COC(=O)C1CCN(S(=O)(=O)c2c(Cl)cccc2Cl)CC1)C1CCCCC1	-15%	·	40µM*	66%	-29%	-8%
O=C(Nc1ccccc1)Nc1ccc([C@@H](O)[C@H]2COCC(=O)N2Cc2cccnc2)cc1	4%[176 µM]	·	·	·	·	·
CC1(C)CC(=O)c2cc(NC(=O)c3ccccc3)c(=O)oc2C1	11%	9%	-22%	6%	-1%	79µM*
COC(=O)c1ccc(C2C(C#N)=C(N)Oc3cc(O)ccc32)cc1 (stereo not drawn)	25µM*	-11%	-22%	29%	-30%	?
Nc1ccccc1C(=O)CC(N)C(=O)O (stereo not drawn)	·	100µM*!	·	·	·	·
Cc1ccc(S(=O)(=O)Nc2ccc(NC(=O)Nc3ccc(F)cc3F)cc2)cc1	?	20%	-7%[59 µM]	18%	-28%	-17%
O=C(Nc1nnc(C2CC2)s1)C(Sc1ccccc1)c1ccccc1 (stereo not drawn)	-14%	·	·	·	·	·
Cc1sc(NC(=O)CSc2nnnn2C)c(C#N)c1C	12%	19%	·	53%	-20%	-10%
CCC(C)(C)C1CCc2c(sc(NC(=O)CC(C)C)c2C#N)C1 (stereo not drawn)	-15%	·	·	·	·	·
Cn1c(CSCc2ccc(F)cc2)n[nH]c1=S	?	-7%	·	11%	-9%	28µM*
Cc1cccn2c(=O)c3cc(C(=O)NCc4ccco4)c(=N)n(C(C)C)c3nc12	-7%	-1%	-2%[59 µM]	6%	-3%	-15%
O=C(CCCN1C(=O)/C(=C\c2ccco2)SC1=S)Nc1ccc(O)cc1C(=O)O	28µM*	50µM*	10µM*	25µM*	14µM*	22µM*
CC(=O)c1ccc(OCC(O)CN(C)Cc2cccs2)cc1 (stereo not drawn)	?	56µM*	3.5µM*	?	50µM*	7.9µM*
COc1ccc(C(=O)CCN(C)C)cc1	-27%	·	·	·	·	·
COc1cccc(CNC2(Cc3cc(COc4ccccc4)on3)COC2)c1	35%[176 µM]	·	·	·	·	·
O=S(=O)(O)c1cc(O)c2c(N=Nc3ccc(Nc4ccccc4)c4c(S(=O)(=O)O)cccc34)cc(S(=O)(=O)O)cc2c1	·	-7%	?	·	·	·
CCOC(=O)c1[nH]cnc1C(=O)Nc1ccc([N+](=O)[O-])cc1	0%	11%	79µM*	14%	?	?
CC(C)(C)OC(=O)N/N=C/c1cccc(Cl)c1Cl	19%	·	·	·	·	·
Cn1c(COc2ccccc2Cl)nnc1SC1CCCCCC1=O (stereo not drawn)	10%	·	·	·	·	·
COc1ccc([C@@H](NC(=O)c2ccc3ncsc3c2)C2CC(O)C2)cn1 (stereo partly drawn)	33%	·	·	·	·	·
CCCCOc1ccc(-c2nc(=S)[nH][nH]2)cc1	?	-6%	1.3µM*	3%	-7%	-19%
Cc1noc(-c2cccc(OC3CN(C(=O)CCCc4ccccc4)C3)c2)n1	-3%	·	·	·	·	·
Cc1ccc(S(=O)(=O)NC(=O)c2cc(C)n(CCCn3ccnc3)c2C)cc1	19%	18%	?	36%	32µM*	56µM*
CNc1nc(-c2ccc(N(C)C)cc2)nc2ccccc12	?	-26%	·	·	·	·
CCC(=O)N(Cc1cc(=O)[nH]c2ccccc12)c1ccc(C)cc1C	?	-17%	71µM*	27%	-29%	-6%
SMILES	12-LOX inh	Sfp PPTase inh	G9a block	HP1b chromo inh	BAZ2B inh	JMJD2A Tudor inh
CC(C)(C)C1CCC(OC(=O)C[N+]2(C)CCCCC2)CC1 (stereo not drawn)	?	-13%	-30%	33%	-14%	-14%
O=C(CC12CC3CC(CC(C3)C1)C2)Nc1ccc2oc(-c3cccnc3)nc2c1	-7%	·	·	·	·	·
CC(OC(=O)c1ccc(Cl)c(S(=O)(=O)N2CCOCC2)c1)C(=O)NC1CCCCC1C (stereo not drawn)	8%	8%	15%[0.501 µM]	31%	-19%	3%
COc1cccc(Nc2nnc(SCc3nc4ccccc4s3)s2)c1	1%	3%	10µM*	13%	-31%	-27%
CC1CCCCC1N1CCN(C(=O)c2cccc(F)c2)CC1 (stereo not drawn)	?	-21%	?	?	?	40µM*
CCc1ccc(C2CC(c3ccccc3Cl)Nc3nc(N)nn32)cc1 (stereo not drawn)	2%[57.4 µM]	-5%	11µM*	31%	-13%	-26%
CCOc1ccc(CCNC(=O)CSC(=S)N2CCCC2)cc1OCC	-35%	·	40µM*	-5%	7%	?
Cc1ccc(-c2ccc(/C=N/NC(N)=S)o2)cc1	45µM*	20µM*	8.9µM*	?	-28%	-35%
COc1ccc(S(=O)(=O)Nc2cc(SCC(=O)O)c(O)c3ccccc23)cc1	?	7.1µM*	2µM*	13µM*	40µM*	20µM*
COc1ccc(C(CCNCc2ccc(N(C)C)cc2)c2ccccc2OC)cc1 (stereo not drawn)	?	-6%	14µM*	50µM*	10µM*	25µM*
O=C(CN1CCN(c2ccccn2)CC1)Nc1cccc(Br)c1	-30%	-9%	45µM*	53%	-19%	-22%
CC(C)(C)CC(=O)N1CCC2(CC1)C(=O)N(CC(=O)Nc1ccccc1)CN2c1ccccc1	20%	·	·	·	·	·
CCCCS(=O)CC(COC)OC(=O)c1ccccc1 (stereo not drawn)	-4%	1%	16%	124%	?	-8%
O=C(Nc1cnc(-c2ccc(Cl)cc2)nc1)c1ccccc1F	36%	·	·	·	·	·
Nc1nc(-c2ccc3ccccc3c2)cs1	0%	0%	50µM*	-36%	?	-36%
Cc1ccc(C)c(/C(O)=C2\C(=O)C(=O)N(CCCn3ccnc3)C2c2cccnc2)c1 (stereo not drawn)	?	5%	?	21%	79µM*	56µM*
